# Test results published in PubChem BioAssay.
# Calls of active or inactive are those of the source.
# Assays:
# [1] = compounds binding Alexa647 anti-His antibody – biochemical, small-molecule microarray, 635 nm fluorescence, artefact control for SMM control protein annotation, primary screen (AID 1128); conditions: higher = more signal;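 also: score merges feature fluorescence with signal-to-noise for each printed compound spot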
# [2] = tested on: Human papillomavirus type 1a E7 protein (residues 1-88); test: HPV1a E7 small-molecule binders, primary screen, biochemical, small-molecule microarray, residues 1-88, 635 nm (AID 1129); conditions: small-molecule microarray binding, fluorescence 635 nm; higher = more signal
# [3] = target: Focal adhesion kinase 1 (Homo sapiens) (UniProt Q05397); test: PTK2 protein binding on printed compound slides – biochemical, small-molecule microarray, 635/667 nm fluorescence, BSA, DTT, primary screen (AID 1130); conditions: 635 nm fluorescence, higher = more signal;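 also: composite of spot emission at 667 nm and signal to noise over triplicate slides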
# Sequence of Focal adhesion kinase 1 (Homo sapiens) (Q05397 whole entry, looked up): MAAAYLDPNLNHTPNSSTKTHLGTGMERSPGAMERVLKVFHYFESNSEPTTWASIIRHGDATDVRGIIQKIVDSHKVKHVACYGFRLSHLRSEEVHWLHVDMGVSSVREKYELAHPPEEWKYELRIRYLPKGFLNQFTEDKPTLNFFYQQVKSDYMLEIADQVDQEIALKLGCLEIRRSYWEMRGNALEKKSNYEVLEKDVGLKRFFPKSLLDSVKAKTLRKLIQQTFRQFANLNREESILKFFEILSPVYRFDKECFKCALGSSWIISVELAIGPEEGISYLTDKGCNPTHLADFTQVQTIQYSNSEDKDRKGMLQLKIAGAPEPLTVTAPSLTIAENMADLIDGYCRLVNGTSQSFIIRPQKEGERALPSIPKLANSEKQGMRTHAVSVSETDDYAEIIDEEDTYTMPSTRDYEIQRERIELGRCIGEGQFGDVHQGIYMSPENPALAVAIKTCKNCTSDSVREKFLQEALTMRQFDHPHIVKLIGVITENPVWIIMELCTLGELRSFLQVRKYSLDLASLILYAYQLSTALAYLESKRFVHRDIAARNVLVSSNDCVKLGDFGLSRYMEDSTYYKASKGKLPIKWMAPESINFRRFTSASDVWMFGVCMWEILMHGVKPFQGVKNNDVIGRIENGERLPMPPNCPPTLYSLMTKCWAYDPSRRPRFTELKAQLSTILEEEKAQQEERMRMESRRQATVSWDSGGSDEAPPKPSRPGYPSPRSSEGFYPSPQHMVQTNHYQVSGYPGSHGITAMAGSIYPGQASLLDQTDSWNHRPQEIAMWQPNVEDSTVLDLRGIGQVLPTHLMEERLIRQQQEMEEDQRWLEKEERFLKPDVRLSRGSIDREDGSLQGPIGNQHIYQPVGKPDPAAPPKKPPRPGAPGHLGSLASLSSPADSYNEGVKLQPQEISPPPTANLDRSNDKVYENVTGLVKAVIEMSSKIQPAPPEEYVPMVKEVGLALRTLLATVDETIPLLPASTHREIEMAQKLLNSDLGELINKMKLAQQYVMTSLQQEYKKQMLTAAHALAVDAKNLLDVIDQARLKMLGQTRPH
# [4] = tested on: Fibrinogen (Alexa647-labelled); test: Alexa647-fibrinogen binding to printed small molecules – biochemical, small-molecule microarray, 635/667 nm fluorescence, artefact control for SMM control-protein annotation, profiling panel (AID 1131); conditions: fibrinogen-A647 binding fluorescence, higher = more signal;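 also: z-score merges 667 nm fluorescence with per-spot signal-to-noise over triplicate slides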
# [5] = target: Follistatin (Homo sapiens) (UniProt P19883); test: FST protein binding to printed compounds – biochemical, small-molecule microarray, 635/667 nm fluorescence, primary screen (AID 1132); conditions: 635 nm fluorescence, higher = more signal
# Sequence of Follistatin (Homo sapiens) (P19883 whole entry, looked up): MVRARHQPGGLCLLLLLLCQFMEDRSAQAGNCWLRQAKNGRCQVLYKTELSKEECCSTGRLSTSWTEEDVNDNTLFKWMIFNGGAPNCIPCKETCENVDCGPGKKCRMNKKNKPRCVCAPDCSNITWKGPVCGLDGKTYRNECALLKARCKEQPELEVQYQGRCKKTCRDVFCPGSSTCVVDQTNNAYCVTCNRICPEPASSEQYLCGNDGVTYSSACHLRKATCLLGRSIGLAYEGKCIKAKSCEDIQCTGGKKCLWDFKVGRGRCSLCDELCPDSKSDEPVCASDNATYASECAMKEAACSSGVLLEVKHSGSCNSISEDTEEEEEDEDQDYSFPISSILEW
# [6] = target: Fibroblast growth factor 2 (Homo sapiens) (UniProt P09038); test: basic fibroblast growth factor binding to printed compounds – biochemical, small-molecule microarray, 635/667 nm fluorescence, primary screen (AID 1133); conditions: FGF2, fluorescence 635/667, higher = more signal
# Sequence of Fibroblast growth factor 2 (Homo sapiens) (P09038 whole entry, looked up): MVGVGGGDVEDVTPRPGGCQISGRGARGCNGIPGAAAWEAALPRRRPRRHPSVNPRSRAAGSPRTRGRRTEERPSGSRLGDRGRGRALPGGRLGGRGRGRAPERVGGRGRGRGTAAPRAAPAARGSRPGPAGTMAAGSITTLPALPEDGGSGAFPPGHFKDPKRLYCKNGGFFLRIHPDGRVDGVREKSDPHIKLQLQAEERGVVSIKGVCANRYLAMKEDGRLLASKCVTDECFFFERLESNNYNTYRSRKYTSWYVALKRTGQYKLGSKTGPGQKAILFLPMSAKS
# [7] = JC-1 mitochondrial potential readout, lung cancer cells – cell-based, A549, JC-1 fluorescence, basal, 24 h, 100 nL, profiling panel (AID 1138); conditions: higher = more signal;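 also: A549 lung adenocarcinoma cells under basal conditions with no added stimulus; test concentration not given here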
# [8] = tested on: Lefty1; test: Lefty1 protein binding to printed compounds – biochemical, small-molecule microarray, 635/667 nm fluorescence, primary screen (AID 1139); conditions: fluorescence 635/667, higher = more signal
# [9] = tested on: wheat germ agglutinin (Triticum aestivum), Alexa647-labelled; test: Alexa647-WGA lectin binding to printed small molecules – biochemical, small-molecule microarray, 635/667 nm fluorescence, artefact control for SMM control-protein annotation, profiling panel (AID 1140); conditions: WGA-A647 binding, 635 nm fluorescence, higher = more signal;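 also: score merges 667 nm feature emission with signal to noise over triplicate slides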
# [10] = target: Luciferin 4-monooxygenase (Photinus pyralis) (UniProt P08659); test: inhibition of purified Photinus pyralis luciferase – biochemical, luminescence, purified enzyme, 2006 set, primary screen (AID 1141); conditions: purified firefly luciferase, SteadyGlo luminescence, 30 min; higher = more signal, called active from +8 up or from −8 down;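 also: cell-free assay with purified firefly luciferase at 100 ng per well in PBS; test concentration not given here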
# Sequence of Luciferin 4-monooxygenase (Photinus pyralis) (P08659 whole entry, looked up): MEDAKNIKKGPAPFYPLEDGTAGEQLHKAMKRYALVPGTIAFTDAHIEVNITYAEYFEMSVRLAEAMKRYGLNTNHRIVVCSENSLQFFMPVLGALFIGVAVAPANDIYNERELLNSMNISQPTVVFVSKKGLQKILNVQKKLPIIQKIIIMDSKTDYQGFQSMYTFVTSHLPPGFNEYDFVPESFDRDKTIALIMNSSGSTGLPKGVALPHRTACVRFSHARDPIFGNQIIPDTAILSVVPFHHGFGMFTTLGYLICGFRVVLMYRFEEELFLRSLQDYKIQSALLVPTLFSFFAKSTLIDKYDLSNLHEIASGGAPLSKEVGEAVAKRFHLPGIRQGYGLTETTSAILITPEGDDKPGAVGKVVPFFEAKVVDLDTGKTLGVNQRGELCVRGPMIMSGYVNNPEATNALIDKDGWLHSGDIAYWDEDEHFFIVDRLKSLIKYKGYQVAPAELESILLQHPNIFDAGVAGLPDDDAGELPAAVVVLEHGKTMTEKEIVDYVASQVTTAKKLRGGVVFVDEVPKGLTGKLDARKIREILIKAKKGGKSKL
SMILES,composite z-score [1],composite z-score [2],composite z-score [3],composite z-score [4],composite z-score [5],composite z-score [6],z-score [7],composite z-score [8],composite z-score [9],z-score [10]
CCCCC(=C=CC[C@@H](O)c1ccccc1OCCO)CCO,-0.448,-0.21,-0.206,-0.883,0.531,-0.397,1.25,0.036,0.177,-1.85 (inactive)
COc1ccc([Si](C)(C)[C@H]2[C@H](CCO)O[C@@]3(C(=O)N(C)c4c(Br)cc(C)cc43)[C@@H]2C)cc1,0.494,0.969,0.295,0.15,0.675,0.425,-1.69,0.486,0.773,0.481 (inactive)
CC(C)C[C@H]1NC(=O)[C@@]23C(=O)N[C@@H](Cc4ccccc4)C2[C@H](C)[C@@]2(C)O[C@H]2C3/C=C/C/C=C\CNC(=O)[C@H](Cc2ccccc2)NC1=O (stereo not given in full),0.218,0.45,-0.291,0.183,1.01,0.717,0.156,1.24,-0.204,-3.01 (inactive)
O=C(C1N=C(c2ccc(OCCCO)cc2)N(c2ccccc2)O1)N1CCOCC1 (stereo not given),0.548,1.2,0.497,0.966,1.22,0.667,0.211,0.842,0.388,-12 (active)
COC(=O)[C@@]1(Cc2ccccc2)[C@H]2c3cc(C(=O)N4CCCC4)n(Cc4cccc5ccccc45)c3C[C@H]2CN1C(=O)c1ccccc1,2.46,1.17,0.971,0.51,0.184,-0.0086,1.11,-0.922,1.29,1.4 (inactive)
C=CCNC(=O)[C@@H]1[C@H]2C(=O)O[C@H](c3ccccc3)[C@H](c3ccccc3)N2[C@H](c2ccccc2OCCO)[C@@]12C(=O)N(C(=O)OCCOC)c1ccc(C#CCNC(N)=O)cc12,1.56,1.14,0.322,0.887,0.864,0.658,-0.206,0.857,0.916,-0.63 (inactive)
COc1ccc([C@H]2C[C@H]3C(Br)=C[C@@H]2C(=O)[C@]32CO2)cc1,0.613,-0.751,0.298,-0.325,0.6,0.194,0.271,0.0745,-0.138,-0.388 (inactive)
CN(C)C(=O)[C@]1(Cc2ccccc2N=[N+]=[N-])N=C(c2ccc(OCCCO)cc2)O[C@@H]1c1ccccc1,1.03,1.22,0.633,0.882,1.31,1.58,1.71,0.0484,0.986,-1.08 (inactive)
